# Compound activity: PubChem BioAssay, National Center for Advancing Translational Sciences (NCATS)
# NIH3T3 tox: Cytotoxic Profiling in NIH 3T3 Cell Line of Diverse Libraries Using Quantitative High-Throughput Screening. AID 1345082, 2018. NIH 3T3 viability, CellTiter-Glo ATP luminescence, 48-72 h. Potency, µM (titrated, usually from 96.7 µM), for inactives: top-dose activity change, negative = cytotoxicity, actives largely listed as inhibitors. actives 4.3% (n = 94,000); note: nearly all actives have a fitted effect of over 55% in size
#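 Mouse fibroblast NIH 3T3 cells, 400 per well, received compound via pintool and were incubated for 48 or 72 hr prior to CellTiter-Glo ATP luminescence measurement.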
# GPT2 inhibitor: Primary qHTS assay for inhibitors of Glutamate pyruvate transaminase 2 (GPT2); Recombinant GPT2, coupled pyruvate oxidase/HRP Amplex Red fluorescence; Potency, µM (series often up to 57.7 µM), without a hit: at the highest dose activity change, negative = inhibition, actives largely listed as inhibitors; actives 0.25% (n = 100,000); AID 1671188, 2021; note: nearly all actives have a fitted effect of over 60% in size
#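 Inhibition is scored from Amplex Red fluorescence generated when pyruvate oxidase and HRP act on pyruvate released by GPT2. Reactions contain 10ng/uL enzyme, 250uM a-KG and 2mM L-alanine and run 30 min at room temperature.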
# hNpr1 antagonist: Natriuretic polypeptide receptor (hNpr1) antagonism - Primary qHTS. actives 1.6% (n = 76,000). Potency, µM (highest dose often 46.3 µM), without a hit: top-dose activity change, negative = inhibition, most hits filed as inhibitors. HEK293 hNpr1 GloSensor cGMP, ANP-stimulated luminescence. Atrial natriuretic peptide receptor 1 (Homo sapiens), P16066; calls by dose curve; note: nearly all actives have a fitted effect of over 60% in size
#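 HEK293 cells stably expressing human Npr1 and cGMP GloSensor pGS-40F, loaded 2 h with 2% GloSensor reagent, given compound 30 min at room temperature. Luminescence read before and 20 min after 0.1 nM hNppA.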
# HEK293 tox: Cytotoxic Profiling in HEK 293 Cell Line of Diverse Libraries Using Quantitative High-Throughput Screening. actives 6.6% (n = 94,000). HEK 293 viability, ATP luminescence (CellTiter-Glo), 48-72 h. AID 1345083, 2018. Potency, µM (highest dose often 115 µM), without a hit: top-dose activity change, negative = cytotoxicity, most hits filed as inhibitors; note: nearly all actives have a fitted effect of over 60% in size
#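 Viability of HEK 293 cells, plated at 250 cells/well, was judged by cellular ATP after compound treatment for 48 or 72 hr. Luminescence was imaged 10 min after CellTiter-Glo addition at room temperature.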
# Luciferase inh: Firefly luciferase inhibition profiling of diverse chemical library using quantitative high-throughput screening; Luciferin 4-monooxygenase (Photinus pyralis), P08659; purified P. pyralis luciferase, luminescence, biochemical; Potency, µM (doses to about 115 µM), hits mostly inhibitors; actives 2.5% (n = 76,000); AID 1347043, 2019; note: nearly all actives have a fitted effect of over 65% in size
# Target sequence (P08659 whole entry, looked up): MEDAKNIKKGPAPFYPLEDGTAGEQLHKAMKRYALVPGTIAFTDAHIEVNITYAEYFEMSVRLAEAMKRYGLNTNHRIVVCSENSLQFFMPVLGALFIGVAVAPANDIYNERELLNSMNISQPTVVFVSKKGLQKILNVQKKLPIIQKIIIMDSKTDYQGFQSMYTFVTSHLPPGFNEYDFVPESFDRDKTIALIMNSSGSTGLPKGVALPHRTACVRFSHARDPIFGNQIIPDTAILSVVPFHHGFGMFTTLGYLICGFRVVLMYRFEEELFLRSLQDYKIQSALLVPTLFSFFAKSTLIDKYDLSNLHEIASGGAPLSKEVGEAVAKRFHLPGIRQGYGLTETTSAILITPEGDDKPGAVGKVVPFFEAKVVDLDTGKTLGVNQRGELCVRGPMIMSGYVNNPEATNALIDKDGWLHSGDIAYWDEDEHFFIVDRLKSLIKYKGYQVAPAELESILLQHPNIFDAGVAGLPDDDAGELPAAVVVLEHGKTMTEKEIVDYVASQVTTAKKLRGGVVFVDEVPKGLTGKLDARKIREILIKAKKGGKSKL
#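 Purified P. pyralis luciferase (10nM final) in 50mM Tris acetate pH 7.5, 10mM Mg acetate, 0.01% Tween-20, 0.05% BSA with 10uM D-luciferin and 10uM ATP. Compounds titrated qHTS. Luminescence imaged on CCD.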
# Starred values were filed as active, the others as inactive; i = inactive; u = inconclusive; x = no result shown; ! = not confirmed by another sample; [ ] = remark or other dose. Compounds with a hit are over-represented: about 10% of the library has one in this group of screens. Unless noted, calls come from the whole dose curve; as a rule, active = well fitted curve in the direction sought with a large enough effect; inconclusive = small, poorly fitted or top-dose-only effect, or another doubt; inactive = no such curve, though single readings can be large; an effect the other way counts as inactive or inconclusive. % is set by controls: 0 for no effect and ±100 for the full control effect; potency is the fitted concentration of half-maximal effect.
SMILES,NIH3T3 tox,GPT2 inhibitor,hNpr1 antagonist,HEK293 tox,Luciferase inh
OCCc1ccc(Nc2cnc3ccc(N4CCOCC4)nn23)cc1,u,-11%[88.5 µM],4%[70.6 µM],-20%[172 µM],i
O=C(C1CCC1)N1CCCCCC1c1nnc(-c2ccccc2)o1 (stereo not drawn),u,i,2%,u,i
CN(C)C(=O)c1n[nH]c2c1CN(C(=O)c1cc(F)cc(F)c1)CC2,-13%,i,-2%,-3%,i
CC1=C[C@@H](CC#N)[C@H](C(C)C)C[C@H]1CC(=O)N(C)CCc1ccccn1,1%[174 µM],-13%[88.5 µM],-14%[70.6 µM],-16%[172 µM],i
Cc1cc(C)c(CN2CCC(n3cc(C(C)(C)N)nn3)CC2)c(C)c1,79µM*,i,7%,u,i
O=C(O)c1ccnc(-c2ccnc(NCCCN3CCCC3=O)n2)c1,-11%,i,4%,i,u
Cc1ccc(CN2CCCCCCNC(=O)CC2c2ccccc2)s1 (stereo not drawn),u,i,-15%,40µM*,i
CNC(=O)C(C)(C)N1CCC[C@H]1C(=O)N[C@@H](CO)CC(C)C,-6%[174 µM],-3%[88.5 µM],4%[70.6 µM],1%[172 µM],i
O=C(NCc1ccc(F)cc1)c1nc2sccn2c1-c1cccc(C(F)(F)F)c1,u,-2%[88.5 µM],x,63µM*,x
CCN1C(=O)CCC2(C(=O)NCc3cccc(C(F)(F)F)c3)CCCC=C12 (stereo not drawn),-27%,-4%,x,-1%,x
Cc1ccc(C(=O)N(C)Cc2cccc(C(F)(F)F)c2)cc1,u,i,-10%[70.6 µM],100µM*,i
Cc1cccc(NC(=O)c2ccc3c(c2)N(C)C2CCCCN2C3=O)c1 (stereo not drawn),u,1%,-1%,u,28µM*
Cc1ccc(C(=O)N2CCC3(C2)C(=O)N(CCc2ccccc2)c2ccccc23)cc1 (stereo not drawn),40µM*!,u,-10%,32µM*!,i
Cn1ncc2c(C(=O)NCCc3ccc(Cl)cc3)cc(-c3cccnc3)nc21,u,i,x,32µM*,x
COc1ccc(-c2nc(C)nc3c2CCN(C(=O)c2ccc4c(c2)OCO4)CC3)cc1,-26%,i,0%,u,i
O=C(NCCc1ccccc1F)c1ccc2nnc(C3CCCC3)n2c1,u,i,x,u,x
COc1ccc(-c2cc(N3CCCN(C(=O)c4ccc(C)c(C)c4)CC3)n[nH]2)cc1,u,u,0%,45µM*,i
Cc1cccc(N(C)c2ccc3nnc(-c4cc(C#N)ccn4)n3n2)c1,u,5%[88.5 µM],u,u,i
COc1cccc(CC(=O)N2CCC(Cc3nc(-c4ccncc4)n[nH]3)C2)c1 (stereo not drawn),u,i,-15%,13µM*,i
COc1ccc(CN2CC3(C2)C(=O)N(Cc2cccc(Cl)c2)C(=O)[C@@H]2C[C@@H](O)CN23)c2ccccc12,u,u,-1%,u,i
O=C(Nc1ccc2c(N3CCOCC3)ncnc2c1)c1ccccc1C(F)(F)F,28µM*,i,5%,u,i
OCc1ccc(-c2ccc3nnc(-c4ccccn4)n3n2)cc1,89µM*,-6%[88.5 µM],0%[70.6 µM],i,i
CN1CCC(NC[C@H]2O[C@H](Cc3cc(-c4ccc(F)cc4)on3)CC[C@@H]2O)CC1,89µM*,3%[88.5 µM],u,u,i
Cc1ccc(-c2nnc3ccc(NCCN(C)C)nn23)nc1,u,-11%[88.5 µM],0%[70.6 µM],0%[172 µM],i
O=C(Nc1cccn2cnnc12)c1ccc(S(=O)(=O)NCCO)cc1,-2%,3%,2%,0%,i
SMILES,NIH3T3 tox,GPT2 inhibitor,hNpr1 antagonist,HEK293 tox,Luciferase inh
OC[C@@H]1CNC[C@H]1C1CCN(Cc2cccc(Cl)c2F)CC1,u,i,-5%,u,i
O=C(COc1ccccc1)Nc1ccc([C@@H](O)[C@H]2COCC(=O)N2CCCc2ccccc2)cc1,u,-6%,4%,79µM*,i
C[C@@H](NC(=O)C[C@@H]1c2nc(-c3cccnc3)sc2C[C@@H]2[C@](C)(CO)[C@H](O)CC[C@]21C)c1ccccc1,20µM*,-2%,-4%,u,i
COc1cc([C@@H](CC(=O)O)c2ccc(C)c(CN3C[C@@H](C)Oc4ccccc4S3(=O)=O)c2)cc2nnn(C)c12,x,i,x,x,x
COC[C@@H]1CN(C(=O)Cc2ccc(OC)cc2)C[C@H]1c1nc(C)no1,-5%,i,0%,i,i
O=C(c1ccc(C(F)(F)F)cc1)N1CCc2nc(C3CC3)nc(-c3ccc(Cl)cc3)c2CC1,u,-12%,2%,28µM*,i
CN(C)CCOCC1(C)COc2ccc(C(=O)Nc3cccc(N(C)C)c3)cc2N1 (stereo not drawn),u,4%[88.5 µM],1%[70.6 µM],u,u
COc1ccc(C(=O)Nc2ccc([C@@H](O)[C@H]3COCC(=O)N3CC3CCCCC3)cc2)cc1,u,1%,-19%,35µM*,i
CSc1ccc(-c2cccc(CN3CCC(N[S+](=O)([O-])c4ccccc4)CC3)c2)cc1,16µM*,x,x,28µM*,x
CC(C)(C)c1cc(C[C@@H]2C[C@H](NS(C)(=O)=O)C2(C)C)no1,-15%[174 µM],-9%[88.5 µM],-2%[70.6 µM],u,i
CN(C)CCNC(=O)c1ccc2c(c1)C1(CCN(CC3CC3)C1)CN2Cc1ccccc1 (stereo not drawn),32µM*,-10%[88.5 µM],-9%[70.6 µM],45µM*,i
O=c1n(-c2ccc(C(F)(F)F)cc2)nc2n1CCN(Cc1ccccc1)C2,u,0%,1%,7.9µM*!,i
COC(=O)[C@@H]1Cc2c([nH]c3ccccc23)[C@H]2C[C@@H](NCCO)C[C@@H](c3cccc(OC)c3)N21,28µM*,-7%,1%,28µM*,i
Cc1ccc2c(n1)O[C@@H](COCc1ccccc1)CN(Cc1ccc3c(c1)OCO3)C2=O,13µM*,i,x,u,x
Clc1ccc(CN2CCC[C@H]2c2nc(-c3ccc(N4CCOCC4)nc3)no2)cc1,u,-12%[88.5 µM],u,63µM*,u
CC(C)CN1CCCC(c2nc3ccc(F)cc3c(=O)[nH]2)C1 (stereo not drawn),32µM*,4%[88.5 µM],12%[70.6 µM],25µM*,i
CN(CCNC(=O)C1(CCO)CC12CCOCC2)C1CCCCC1 (stereo not drawn),-23%,-5%,x,1%,x
Cn1c(CNC(=O)C2Cn3cccc3C(=O)N2Cc2ccccc2)nc2ccccc21 (stereo not drawn),32µM*,u,-11%,u,i
O=c1c2c(n(Cc3cccnc3)n1CCc1ccccc1)CN(Cc1cccc(O)c1)CC2,u,2%,-1%,-6%,i
CCCc1ncncc1C(=O)N1CCc2onc(-c3ccccc3F)c2C1,0%,i,5%,-3%,i
COc1ccc(Cn2c(-c3ccc(Cl)cc3)nc(C)c(CCO)c2=O)cc1F,u,-15%,0%,45µM*,i
